Data taken from PubChem BioAssay.

Assay: MM1S cell viability effects, profiling panel, calcein-AM fluorescence, 48 h, basal (AID 1165);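 note: viability of MM1S multiple myeloma cells under basal unstimulated conditions; test concentration not given here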
Conditions: higher = more signal
Compound `CC1CC/C=C\[C@H]2OC34C=CCN(c5ccc6ccccc6c5)C(=O)[C@H]3N(CCCCCO)C(=O)[C@@H]4C2C(=O)O1` (stereo not given in full) has a z-score of 1.68.
With `CN1C(=O)C2C=CC(C(O)C(C)(C)C)N(Nc3ccccc3)C2C1=O` (stereo not given) the z-score was 0.235.
In the case of `Cc1ccc(S[C@]2(C(=O)NCCCN(C)C)CC(=O)N(Cc3ccccc3)[C@@H]2c2ccc(CO)cc2)cc1`, the z-score is reported as -0.569.
Compound `O=C1O[C@H](c2ccccc2)[C@H](c2ccccc2)N2[C@H]1[C@@H](C(=O)NC[C@H](O)c1ccccc1)[C@]1(C(=O)Nc3ccc(C#CC4=CCCCC4)cc31)[C@H]2c1ccc(O)cc1` has a z-score of -3.18.
`O=C(CS)NCCCCCNC(=O)[C@H]1C[C@H]2C(=O)N[C@@H](Cc3ccccc3)C(=O)N2[C@H]1c1cccc(OCCO)c1` gave a z-score of 0.898.
`CCCC[C@H]1OB(O)C[C@H]2C1=C(COc1ccccc1)C[C@H]1C(=O)N(Cc3ccccc3)C(=O)[C@H]12` gave a z-score of -1.09.
`O=c1cccc(-c2cccc3ccccc23)o1` showed a z-score of -1.09.
`CCCCCN1CC=CC23O[C@@H]4C=CCCOC(=O)C4[C@H]2C(=O)N(CCCO)[C@@H]3C1=O` (stereo not given in full) showed a z-score of 0.0357.
With `CS(=O)(=O)CCOC(=O)C1=CC(c2ccc(CO)cc2)=CC(c2cccs2)N(Cc2cccc(OC(F)(F)F)c2)C=C1C(=O)OCCS(C)(=O)=O` (stereo not given) the z-score was -3.31.
Work on `C#C[C@H](O[Si](C#CCCCCCC)(C(C)C)C(C)C)c1ccccc1` yielded a z-score of 0.665.
Compound `COc1ccc([Si](C)(C)[C@@H]2[C@@H](CCO)O[C@]3(C(=O)N(Cc4ccccc4)c4ccc(N(C=O)c5ccccc5)cc43)[C@H]2C)cc1` has a z-score of -1.54.
`C=C(COC)C(=O)CC[C@H](OC(=O)c1cccnc1)c1ccccc1OCCO` showed a z-score of -3.3.
Compound `C=CCC(OC(C)=O)[C@@H]1[C@@H](N(Cc2cc3ccccc3o2)C(=O)c2ccc(C)cc2)c2cc(OCCCO)ccc2N1C(=O)c1ccc(-c2ccccc2)cc1` (stereo not given in full) has a z-score of 0.217.
For `NC(=O)[C@]1(Cc2ccccc2)N=C(c2ccc(OCCCO)cc2)O[C@@H]1c1ccccc1`, the z-score was -0.598.
In the case of `[N-]=[N+]=NCc1ccccc1C[C@]1(C(=O)NCCN2CCOCC2)N=C(c2ccc(OCCCO)cc2)O[C@H]1c1ccccc1CN=[N+]=[N-]`, the z-score is reported as -2.14.
`CCOC(=O)C1=CC[C@@H](c2cccc(Cl)c2)N(S(=O)(=O)c2ccc(C)cc2)[C@H]1c1ccc(C#N)cc1` showed a z-score of -0.692.
`O=c1cccc(-c2ccccc2)o1` gave a z-score of -1.11.
In the case of `CC(=O)NCCCC[C@@H]1NC(=O)[C@@H]2C[C@H](C(=O)NCc3ccc(F)cc3)[C@H](c3ccc(O)cc3)N2C1=O`, the z-score is reported as -1.18.
In the case of `O=C1OCCC=C[C@H]2OC34C=CCN(c5ccc6ccccc6c5)C(=O)[C@H]3N(CCCCCCO)C(=O)[C@@H]4C12` (stereo not given in full), the z-score is reported as 1.1.
Work on `O=C1OCCC/C=C\[C@H]2OC34C=CCN(Cn5nnc6ccccc65)C(=O)[C@H]3N(CCCO)C(=O)[C@@H]4C12` (stereo not given in full) yielded a z-score of 1.25.
`CC(C)OC(=O)C1=CCC(c2cccc(Cl)c2)O1` (stereo not given) showed a z-score of -1.57.
`O=C1[C@H]2C=C(Br)[C@H](C[C@@H]2OCCOCCO)[C@@]12CO2` gave a z-score of -0.368.
In the case of `O=c1cccc(-c2ccc3ccccc3c2)o1`, the z-score is reported as -0.332.
`CCCCCCCCCCC(O)C1C=CC2C(=O)N(c3ccccc3)C(=O)C2N1Nc1ccc([N+](=O)[O-])cc1` (stereo not given) gave a z-score of -3.31.
`CN1C(=O)C2C=CC(C(O)c3ccccc3)N(NC(=O)OC(C)(C)C)C2C1=O` (stereo not given) showed a z-score of -0.965.
In the case of `CN(C)CCCC[C@@H]1NC(=O)[C@@H]2C[C@H](C(=O)NCCCCCCN)[C@H](c3ccc(O)cc3)N2C1=O`, the z-score is reported as 0.405.
With `CCOC(=O)C[C@H]1[C@H](OC(=O)c2cc3ccccc3oc2=O)[C@@H](NC(=O)c2ccc3ccccc3c2)c2cc(OCCCO)ccc2N1C(=O)c1ccccc1` the z-score was 0.0168.
In the case of `COc1ccc([Si](C)(C)[C@@H]2[C@@H](CCO)O[C@]3(C(=O)N(Cc4ccc(N5C(=O)c6cccc7cccc5c67)cc4)c4ccccc43)[C@H]2C)cc1`, the z-score is reported as -1.6.
`O=C(NCC(O)CO)[C@@]1(Cc2ccccc2)COC(c2ccc(OCCCO)cc2)=N1` (stereo not given in full) gave a z-score of -0.467.
With `CC(C)(C)OC(=O)CC[C@]1(C(=O)NCC(O)CO)N=C(c2ccc(OCCCO)cc2)O[C@H]1c1ccccc1CN=[N+]=[N-]` (stereo not given in full) the z-score was -1.1.
For `C=C(/C(=C/C[C@@H](OC(C)=O)c1ccc(CO)o1)c1cnc2ccccc2c1)C(C)C`, the z-score was -0.644.
For `O=C1O[C@H](c2ccccc2)[C@H](c2ccccc2)N2[C@H]1[C@@H](C(=O)NC[C@H](O)c1ccccc1)[C@]1(C(=O)Nc3ccc(C#CC4(O)CCCCCC4)cc31)[C@H]2c1ccccc1OCCO`, the z-score was -3.33.
`O=C1C[C@@](C(=O)O)(c2ccc([N+](=O)[O-])cc2)[C@@H](c2ccc(CO)cc2I)N1C1CCCCC1` showed a z-score of -3.6.
Work on `COc1ccc(CCNC(=O)[C@@]2(C)c3ccccc3C(=O)N(Cc3ccccc3)[C@H]2c2ccc(CO)cc2)cc1` yielded a z-score of -0.886.
For `CC1CC/C=C\[C@H]2OC34C=CCN(Cn5nnc6ccccc65)C(=O)[C@H]3N(CCCO)C(=O)[C@@H]4C2C(=O)O1` (stereo not given in full), the z-score was 0.159.
